Screening data from PubChem BioAssay.
An excerpt weighted towards active compounds, which were near 0.91% of everything screened.
WRN helicase inh – qHTS for Inhibitors of WRN Helicase; AID 651768, 2012; Potency, µM (top dose mostly 114 µM), usual class: inhibitors; 360,000 compounds, 0.46% hits; WRN helicase unwinding, fluorescent forked duplex, kinetic; Bifunctional 3'-5' exonuclease/ATP-dependent helicase WRN (Homo sapiens), Q14191; note: nearly all actives have a fitted effect of over 55% in size
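Kinetic fluorescence helicase assay: unwinding of a quenched forked DNA duplex (100 nM final) with 2 mM ATP final raises red fluorescence (525/598 nm). Compounds sat 15 min at room temperature with 20 nM WRN beforehand.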
APEX1 inh – qHTS Assay for Inhibitors of the Human Apurinic/apyrimidinic Endonuclease 1 (APE1). DNA repair nuclease/redox regulator APEX1 (Homo sapiens), P27695. recombinant APE1, TAMRA/BHQ-2 abasic DNA cleavage fluorescence. Potency, µM (top dose mostly 65.8 µM), most hits filed as inhibitors. 350,000 compounds, 0.35% hits; note: nearly all actives have a fitted effect of over 55% in size
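0.75 nM APE1 + cpd, 15 min RT; start w/ 50 nM TAMRA/BHQ-2 THF-abasic dsDNA; kinetic fluor 525/598 nm ×3 reads @60 s; Δ(read3−read1); normalized to DMSO and NSC13755 control wells.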
TexasRed fluor – Total Fluorescence Counterscreen for Inhibitors of the Interaction of Thyroid Hormone Receptor and Steroid Receptor Coregulator 2; TRb/SRC2 Texas Red total fluorescence interference; Potency, µM (doses to about 106 µM); AID 1479, 2009; 280,000 compounds, 0.29% hits; active = well fitted curve in either direction with a large enough effect; inconclusive = small, poorly fitted or top-dose-only effect
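Flags fluorescent or light-absorbing compounds by total fluorescence, S + 2P, at 555 nm excitation and 632 nm emission. Mixture: 20 nM Texas Red SRC2 peptide, 0.6 uM human TRb LBD, 1 uM T3, 5% DMSO; compound exposure 5 h at ambient temperature.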
TRb SRC2 PPI – qHTS for Inhibitors of the Interaction of Thyroid Hormone Receptor and Steroid Receptor Coregulator 2 | Potency, µM (top dose mostly 106 µM), actives largely listed as inhibitors | TRbeta-SRC2 peptide binding, fluorescence polarization; receptor liganded with 1 µM T3 | 280,000 compounds, 0.065% hits | Thyroid hormone receptor beta (Homo sapiens), P10828; note: nearly all actives have a fitted effect of over 50% in size
Target sequence (P10828 whole entry, looked up): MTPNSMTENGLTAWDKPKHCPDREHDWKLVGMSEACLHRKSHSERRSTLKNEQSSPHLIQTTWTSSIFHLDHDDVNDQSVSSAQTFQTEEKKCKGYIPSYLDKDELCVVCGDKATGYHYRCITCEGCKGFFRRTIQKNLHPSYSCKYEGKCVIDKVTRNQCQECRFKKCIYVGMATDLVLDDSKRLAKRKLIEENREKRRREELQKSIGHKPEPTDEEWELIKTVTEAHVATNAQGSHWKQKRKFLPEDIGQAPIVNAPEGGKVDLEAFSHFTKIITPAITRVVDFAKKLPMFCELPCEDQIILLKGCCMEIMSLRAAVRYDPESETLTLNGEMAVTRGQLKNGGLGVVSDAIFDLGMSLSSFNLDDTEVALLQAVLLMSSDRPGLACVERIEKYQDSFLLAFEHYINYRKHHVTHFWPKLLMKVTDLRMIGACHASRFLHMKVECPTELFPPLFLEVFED
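Human TRb ligand-binding domain (0.6 uM) is mixed with 20 nM Texas Red SRC2 peptide and 1 uM T3; after compound addition and 5 hr at ambient temperature, polarization is measured and normalized to unbound and bound controls.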
BLM helicase inh – qHTS Assay for Inhibitors of Bloom's syndrome helicase (BLM); RecQ-like DNA helicase BLM (Homo sapiens), P54132; recombinant BLM DNA unwinding, fluorescence dequenching; Potency, µM (top dose mostly 56.1 µM), most hits filed as inhibitors; 350,000 compounds, 0.2% hits; AID 2528, 2010; note: nearly all actives have a fitted effect of over 35% in size
RECQ1 inh – qHTS Assay for Inhibitors of RecQ-Like Dna Helicase 1 (RECQ1) | ATP-dependent DNA helicase Q1 (Homo sapiens), P46063 | RECQ1 DNA unwinding, red fluorescence kinetic read | Potency, µM (highest dose often 57.3 µM), hits mostly inhibitors | 240,000 compounds, 0.54% hits | AID 2549, 2010; note: nearly all actives have a fitted effect of over 30% in size
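50 nM RECQ1T1 preincubated 15 min with compound in Tris pH 8.0 buffer with MgCl2, DTT, Tween-20 and 2.5 ug/ml poly(dI-dC); started with 200 nM TAMRA/BHQ-2 forked duplex and 2 mM ATP. Unwinding read as fluorescence (525/598 nm), two reads 2 h apart.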
A number is an active result; – = inactive; ? = inconclusive; · = not tested or not shown; [ ] = remark or other dose. Unless noted, calls come from the whole dose curve; as a rule, active = well fitted curve in the direction sought with a large enough effect; inconclusive = small, poorly fitted or top-dose-only effect, or another doubt; inactive = no such curve, though single readings can be large; an effect the other way counts as inactive or inconclusive.

SMILES | WRN helicase inh | APEX1 inh | TexasRed fluor | TRb SRC2 PPI | BLM helicase inh | RECQ1 inh
CC(=O)c1cccc(OCC(=O)N(C)CC(=O)NCc2ccco2)c1 | ? | 9.5µM | · | · | · | ·
CCCCCC(=O)Cc1cc(O)cc2c1C(=O)Oc1cc(O)c(C(=O)O)c(CCCCC)c1O2 | 45µM | – | – | – | ? | 16µM
Cc1ccc(CNc2ccc(N3CCN(C(=O)OC(C)(C)C)CC3=O)cc2)cc1 | · | – | · | · | · | ·
O=C(/C=C/c1ccc(O)c(O)c1)NC(=O)c1ccccc1O | 56µM | ? | – | – | – | –
COc1cc(NS(=O)(=O)c2ccc3[nH]c4c(c3c2)CCCC4)cc(OC)c1OC | · | · | 20µM[quencher] | – | – | ·
CCOc1ccc(NC(=O)N2CCC(CN3CCCCCC3)CC2)cc1 | · | · | 126µM[quencher] | – | – | ·
O=C(O)CCCCCNC(=O)CSc1nnc(-c2ccc([S+](=O)([O-])N3CCCC3)cc2)n1-c1ccccc1 | · | – | · | · | · | ·
CCc1ccc(S(=O)(=O)/N=C2/C=C(Sc3ncn[nH]3)C(=O)c3ccccc32)cc1 | 20µM | ? | – | 20µM | 22µM | ?
CCCCCC/C=C\CCCCCCCc1cccc(O)c1C(=O)O | · | – | – | – | – | –
Cc1cc(O)cc2c(=O)c3ccccc3sc12 | – | – | – | – | – | –
CC(NC1CCCCC1)C(=O)NN=C(c1ccccc1)c1ccccc1 (stereo unspecified) | – | – | – | – | – | 28µM
Nc1cc(=O)nc(SCC(=O)Nc2ccc(F)cc2)n1-c1ccc(Cl)cc1 | · | · | – | – | – | ·
Cc1cccc(C)c1OCC(=O)Nc1ccc(S(=O)(=O)Nc2ccccn2)cc1 | – | – | 71µM[quencher] | – | – | –
O=C1C=CC(=O)N1c1ccc(O)cc1 | – | – | – | – | – | –
CCCN(CCC)C(=O)Cn1c(=O)n(-c2ccc(CC)cc2)c(=O)c2c3c(sc21)CCC3 | · | · | 0.2µM[quencher] | – | – | ·
COc1cc(NC(=O)COC(=O)CNC(=O)c2ccc(Cl)cc2)c(C)cc1[N+](=O)[O-] | – | – | – | – | – | –
O=c1nc2c(O)cccn2c2c1c(=O)[nH]c1ccccc12 | ? | – | – | – | 7.9µM | –
CN(C)c1ccc(C(c2ccccc2)c2ccc(N(C)C)cc2)cc1 | · | · | – | – | · | ·
O=C(CSc1ccc(-c2ccco2)nn1)c1ccc(F)cc1 | 45µM | – | – | – | – | –
Cc1ccc(S(=O)c2snnc2C)cc1 (stereo unspecified) | – | – | · | · | – | ·
Cc1ccc([N+](=O)[O-])c(NC2OC(CO)C(O)C2O)c1 (stereo unspecified) | – | – | – | – | – | –
C=C1C(=O)C23C(O)C1CCC2C12CCCC(C)(COC(C)=O)C1C(O)C3(O)OC2 (stereo unspecified) | 17.8µM | · | · | · | · | ·
O=C(O)CC12CC3CC(C1)CC(n1ncc(NCc4ccc5c(c4)OCO5)c(Cl)c1=O)(C3)C2 | · | – | – | – | – | 40µM
O[C@@H]1CN(C2CCN(Cc3ccccc3)CC2)CC[C@H]1N1CCCCCC1 | – | · | · | · | · | ·
Cc1cccc(C)c1OCC(=O)N/N=C/c1cc2c(cc1[N+](=O)[O-])OCO2 | – | – | – | – | – | –
O=C(Cc1ccccc1)NCC1COc2ccccc2O1 (stereo unspecified) | – | · | · | · | · | ·
Cc1ccc(NC(=O)C2CCCN2S(=O)(=O)c2cccc3nsnc23)cc1Cl (stereo unspecified) | · | · | – | – | – | ·
